In the OligoGym collection one finds sensor-assay potency score (higher = more potent) data, which are given here for 15 sequences.
Further: reference of the scale not given here.

The first assay deals with ATG16L1. Briefly: pooled miR-30 sensor sort-seq; sequence = guide strand. The following applies: shRNA.
The sequence TATCATTGCAACTGGATCCTGC registered a sensor-assay potency score (higher = more potent) of 0.235.
Turning to TTGCAAAATCATTTGAAGCTGC, the sensor-assay potency score (higher = more potent) worked out at 0.00437.
The sequence TTTGTCCACACTGACAACGTGC registered a sensor-assay potency score (higher = more potent) of -0.838.
The same measure, in the same setting: then TTTTTCTCCAAATACTTCCCAA, with -0.436.

The target in a further assay is ATHL1. The assay is described as above. The conditions noted are these: shRNA.
TTGGTGTACACAGAGTTGTTGA displayed a sensor-assay potency score (higher = more potent) of -0.594.
For the sequence TTGATCTTGTCAGCCACCGCCA, the sensor-assay potency score (higher = more potent) is -0.876.
Still for that read-out and setting: under TCGAAATAGCTGCAGGTCCTGG stands -1.24; under TCGAGCTGTGACCTCCACGGTC, -1.01; under TCAAAGGGTACCTTGATCTTGT, 0.372.
On the same count and under the same terms, then TCCACAGTGAGTGACTCGGTGG, with -1.15; and TAAATCTCCAGATTTTTCCTGC, with 0.146; and TACACAGAGTTGTTGACCCCTG, with -0.218.
TACCTTGATCTTGTCAGCCACC had a sensor-assay potency score (higher = more potent) of -0.985.
The same measure, in the same setting: then TGGAACATCAGGATACTCGGGA, with -0.126.
On the same count and under the same terms, then TTTTTGGCAAAGCTGCACCTGA, with -0.809.
